Screen size: about 220,000 compounds; about 16,000 (7.3%) were called active. Where a call stands in place of a potency, no number is given. About 25% were inconclusive and are not listed. The sample holds actives, similar compounds and a random draw of the others, so the mix is not that of the screen. Calls follow the shape of the dose curve; as a rule, active = well fitted inhibition curve with a large enough effect (not every such curve was filed as active); inconclusive = small, poorly fitted or top-dose-only effect, or another doubt; inactive = no such curve, though single readings can be large or run the other way.
The molecules below were run against Aldehyde dehydrogenase 1A1 (Homo sapiens) (UniProt P00352) (assay: qHTS Assay for Inhibitors of Aldehyde Dehydrogenase 1 (ALDH1A1)). Settings: Purified ALDH1A1, NADH fluorescence, propionaldehyde substrate; series mostly up to 75.3 µM.
Potency is read from the fitted curve at half-maximal effect.

Sequence of Aldehyde dehydrogenase 1A1 (Homo sapiens) (P00352 whole entry, looked up): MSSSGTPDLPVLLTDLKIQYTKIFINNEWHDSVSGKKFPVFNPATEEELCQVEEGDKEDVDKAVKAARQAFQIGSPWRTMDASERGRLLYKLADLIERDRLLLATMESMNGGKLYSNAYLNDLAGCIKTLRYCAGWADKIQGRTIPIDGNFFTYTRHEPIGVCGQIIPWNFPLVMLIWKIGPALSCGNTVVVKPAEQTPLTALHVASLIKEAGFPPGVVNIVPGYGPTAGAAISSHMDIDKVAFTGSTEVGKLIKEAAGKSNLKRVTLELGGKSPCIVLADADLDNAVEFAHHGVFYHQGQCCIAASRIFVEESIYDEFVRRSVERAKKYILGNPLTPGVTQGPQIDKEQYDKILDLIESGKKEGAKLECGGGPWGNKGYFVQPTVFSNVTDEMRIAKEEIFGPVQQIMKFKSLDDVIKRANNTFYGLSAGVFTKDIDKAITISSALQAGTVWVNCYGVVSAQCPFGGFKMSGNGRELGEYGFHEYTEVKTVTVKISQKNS

SMILES	Potency
COc1ccc(-c2cc(C(=O)NCc3ccco3)no2)cc1OC	inactive
COC(=O)C(NC(=O)c1ccc(OC)cc1)(Nc1ncc(S(=O)(=O)c2ccc([N+](=O)[O-])cc2)s1)C(F)(F)F (stereo not drawn)	inactive
O=C(CC(NC(=O)c1ccccc1)c1ccccc1)Nc1ccc(F)c(F)c1 (stereo not drawn)	inactive
Cc1cccc(NS(=O)(=O)c2ccc(C)c(C(N)=O)c2)c1	inactive
O=[N+]([O-])c1cc(Br)c(O)c(/C=N/Nc2nc3ccccc3s2)c1	inactive
COc1ccc2c(c1)C(c1cccs1)=NNC(c1cccnc1)=N2	inactive
CCC(=O)NCc1cc(-c2nn(C)c(=O)c3ccccc23)ccc1OC	inactive
Cc1c(Br)c([N+](=O)[O-])nn1CC(=O)N1CCN(Cc2ccccc2)CC1	inactive
CCCNS(=O)(=O)c1ccc2c(c1)CCCN2C(C)=O	22.4 µM (active)
COc1ccccc1NC(=O)C[n+]1ccccc1	inactive
CCO[C@H]1OC(C(=O)NCc2ccccc2)=C[C@@H](c2coc3ccccc3c2=O)[C@@H]1CCCO	inactive
CCCCCCCCCCCCN1C(=O)CSC1c1cccnc1 (stereo not drawn)	inactive
Cc1nn(CC(=O)Nc2ccc(C#N)cc2)c(C)c1[N+](=O)[O-]	inactive
COc1ccccc1-n1c(=S)[nH]c2c(sc(=S)n2-c2ccc(C)cc2C)c1=O	8.91 µM (active)
CC(C(=O)NC1CCCC1)N(c1ccc(Oc2ccccc2)cc1)S(C)(=O)=O (stereo not drawn)	inactive
CCN(c1ccccc1)S(=O)(=O)c1cccc(C(=O)O)c1	inactive
N#Cc1ccc(OCc2nnc(-c3ccc([N+](=O)[O-])cc3)o2)cc1	inactive
CCCCOc1ccc(C(=O)N/C(=C/C=C/c2ccccc2)C(=O)N2CCOCC2)cc1	25.1 µM (active)
O=C(NC(=S)Nc1ccc(NC(=O)c2cccs2)cc1)c1ccc([N+](=O)[O-])cc1	inactive
CCN(CC(=O)NCc1cccs1)S(=O)(=O)c1ccc(NC(C)=O)cc1	inactive
CCCC(=O)OCC(=O)Nc1cc(Cl)ccc1[N+](=O)[O-]	inactive
CN1CCN(S(=O)(=O)c2cccc(C(=O)O)c2)CC1	inactive
Cc1ccc(C)c(CSc2nc(-c3ccco3)nc3c2c(=O)n(C)c(=O)n3C)c1	inactive

SMILES	Potency
NNC(=O)COc1ccc(C2SCCS2)cc1	3.98 µM (active)
Cc1nc(CN2CCN(C(=O)CCc3nnc(Cc4c[nH]c5ccccc45)o3)CC2)cs1	inactive
CCOC(=O)CN1C(=O)N[C@@H](c2ccc(Br)cc2)C(C(C)=O)=C1C	inactive
COc1ccc2occ(C(=O)c3ccc(N=C(C)N(C)C)cc3)c2c1	inactive
O=C(Oc1ccccc1)Oc1ccc2c(c1)oc(=O)c1ccccc12	17.8 µM (active)
COCCNC(=O)NC(=O)COC(=O)C1(c2ccc(Cl)cc2)CC1	inactive
CCN1CCN(CCCCOc2ccccc2F)CC1	inactive
Cc1ccc(-c2nc(C)sc2CC(=O)OCC(=O)Nc2c(F)cccc2F)cc1	inactive
COc1ccc(S(=O)(=O)N(C)CC(=O)N2CCCC2)cc1Cl	inactive
CCc1nnc(NS(=O)(=O)c2ccc(NC(=S)NC(=O)/C=C/c3cccs3)cc2)s1	12.6 µM (active)
O=C(CSc1n[nH]c(-c2cccnc2)n1)Nc1ccnc2ccccc12	inactive
CC(C)N(Cc1nc(-c2ccc3c(c2)OCO3)no1)CC1CCC(=O)N1 (stereo not drawn)	inactive
CCC(=O)Nc1cccc(NC(=O)c2cccnc2)c1	inactive
COc1ccc(CCNC(=O)C(Sc2ccccn2)c2ccccc2)cc1OC (stereo not drawn)	inactive
CC(=C/c1ccccc1)/C=N/NC(=O)c1cc(C)oc1C	inactive
CN1CCNC(=O)C1CC(=O)N1CC=C(c2ccc(F)cc2)CC1 (stereo not drawn)	inactive
COc1cc(C(=O)NCc2ccc3c(c2)cc(C)n3C)cc(OC)c1OC	inactive
S=c1[nH]nc(-c2ccc(Cl)cc2)n1CC1CCCO1 (stereo not drawn)	inactive
CSCCC(NC(=O)c1cc([N+](=O)[O-])cc([N+](=O)[O-])c1)c1nc2ccccc2[nH]1 (stereo not drawn)	inactive
CCC(C(=O)NCc1ccc(OC)cc1)n1nc(C)n2c(cc3occc32)c1=O (stereo not drawn)	inactive
CC(C)(C)C1CCc2c(sc3nc(SCC(N)=O)nc(N)c23)C1 (stereo not drawn)	inactive
CN(C)c1ccc(C2Nc3ccccc3C(=O)N2NS(=O)(=O)c2ccccc2)cc1 (stereo not drawn)	25.1 µM (active)
CCCC(=O)Nc1nnc(-c2ccccc2)o1	inactive

SMILES	Potency
O=S(=O)(NCC1CCCO1)c1ccc2ccccc2c1 (stereo not drawn)	inactive
Cc1ccc(S(=O)(=O)Cn2nnnc2CN2CCN(Cc3ccc4c(c3)OCO4)CC2)cc1	inactive
O=C(CSc1nc(-c2ccco2)cc(C(F)(F)F)n1)N1CCc2ccccc2C1	11.2 µM (active)
S=C(c1ccc(-c2ccccc2)o1)N1CCCCC1	3.55 µM (active)
COC(c1ccccc1)c1nnc(CCC(=O)N2CCN(CCOc3ccccc3)CC2)o1 (stereo not drawn)	inactive
COc1ccc(C(=O)CSc2nccc(=O)[nH]2)cc1	inactive
S=C(Nc1cccc(Cl)c1)Nc1ccc2cn[nH]c2c1	28.2 µM (active)
O=C(/C=C/c1ccc(Cl)cc1Cl)NCc1ccco1	inactive
COc1ccc(NC(=O)/C(Cl)=C(/Cl)S(=O)Cc2ccc(C)cc2)cn1 (stereo not drawn)	5.01 µM (active)
COc1ccc(OC)c(C(=O)c2coc3ccc(OC)cc23)c1	14.1 µM (active)
Cc1ccc(C2C3=C(Nc4[nH]n(-c5ccccc5)c(=O)c42)c2ccccc2C3=O)cc1 (stereo not drawn)	11.2 µM (active)
CC1Cc2ccccc2N1C(=O)CSc1nnc(-c2ccc(S(=O)(=O)N3CCCCC3)cc2)o1 (stereo not drawn)	inactive
Cc1cccc(C)c1NC(=O)Nc1ccccc1-n1ccnc1	inactive
O=C(N/N=C/c1ccc2c(c1)OCO2)C(=O)N1CCCC1	inactive
CCOc1cccc(C(=O)Nc2cnn(Cc3ccccc3)c2)c1	3.98 µM (active)
Cc1cc(F)ccc1S(=O)(=O)Nc1ncnc2scc(-c3ccc(F)cc3)c12	inactive
COc1cc(C=O)c(Br)cc1OCC(=O)NCc1ccccc1	inactive
Cc1nc2ccc(C(=O)N3CCN(c4ccccc4)CC3)cc2s1	inactive
O=Cc1cn(Cc2ccccc2)nc1-c1cccnc1	inactive
O=C(NNC(=S)NCCCN1CCOCC1)c1ccncc1	inactive
CCCCNC(=O)Nc1c(C)cc(SC#N)cc1C	0.562 µM (active)
Cc1c(Cl)c([N+](=O)[O-])nn1CCCC(=O)NC(C)c1ccccc1 (stereo not drawn)	inactive
